Shown are actives, neighbours in structure and some others; about 3.1% of the full set was active somewhere.
Calb FLC: C. albicans growth modulation with fluconazole. C. albicans CaCi-2 (fluconazole-resistant clinical isolate) + fluconazole, Alamar Blue growth, 48 h. growth inhibition, % (no concentration beside the values). 300,000 tested, 0.57% active;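 active = growth inhibition above about 58% in most replicates, limit read from the data, passing the limit was not always enough; inconclusive = exactly half the replicates above a set limit; inactive = most replicates below a set limit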;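 also: all wells also contain fluconazole at 8 µg/ml as a sub-toxic cotreatment; 0% = median of DMSO wells and 100% = median of geldanamycin control wells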
ATG4B inhibitor: ATG4B (human) cysteine protease inhibition; ATG4B cleavage of LC3-PLA2, NBD-HPC fluorescence, 1 h; inhibition, % at 8.33 µM; AID 504462; 340,000 tested, 0.51% active; Q9Y4P1; in the data active = inhibition above about 40%
Target sequence (Q9Y4P1 whole entry, looked up): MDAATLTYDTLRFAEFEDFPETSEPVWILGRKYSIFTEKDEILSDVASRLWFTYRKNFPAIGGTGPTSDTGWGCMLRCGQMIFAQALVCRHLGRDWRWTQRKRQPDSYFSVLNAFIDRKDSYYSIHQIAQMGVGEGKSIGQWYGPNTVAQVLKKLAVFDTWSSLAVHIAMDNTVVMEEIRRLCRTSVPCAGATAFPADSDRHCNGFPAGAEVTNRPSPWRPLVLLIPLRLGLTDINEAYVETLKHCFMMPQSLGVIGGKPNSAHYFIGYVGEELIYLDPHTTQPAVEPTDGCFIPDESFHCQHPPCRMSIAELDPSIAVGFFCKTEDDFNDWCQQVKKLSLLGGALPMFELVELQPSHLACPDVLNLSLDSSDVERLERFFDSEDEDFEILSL
SUMO Mot1 rescue: SUMOylation pathway inhibition by Mot1-301 growth rescue. S. cerevisiae Mot1-301 growth rescue, ATP luminescence, 38.5C; percent above DMSO median, 100 means doubled. growth rescue, % at 18.8 µM. 320,000 tested, 1% active. AID 2716;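 active = every valid replicate shows activation above 250% relative to neutral control wells; inactive = the rest, any valid replicate at or below 250%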;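 also: OY570 slx delta 5 strain wells were the positive control but not used for scaling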
FAS TE block: FAS thioesterase (human) inhibition; recombinant FAS-TE, OMFH fluorogenic substrate, fluorescence endpoint; inhibition, % at 15 µM; 360,000 tested, 0.67% active;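 active = compounds whose normalised, plate-corrected inhibition of enzyme fluorescence in the single-dose primary screen is 50% or more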;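 also: 0% = DMSO with enzyme and 100% = substrate without enzyme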
NadD block: NadD (S. aureus) enzyme inhibition; purified NadD enzyme, colorimetric absorbance read-out; inhibition, % at 20 µM; 360,000 tested, 0.78% active; AID 602399; in the data active = inhibition above about 26%
FAS-TE inh conf: confirmation of human fatty acid synthase thioesterase inhibitors. shares compounds with FAS TE block. recombinant FAS-TE, OMFH fluorogenic substrate, fluorescence. inhibition, % at 15 µM. 2,300 tested, 45% active;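 active = compounds inhibiting the enzyme by at least 50% at 15 µM in any one of the replicates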;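 also: 0% = enzyme with DMSO only and 100% = wells lacking enzyme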
Numbers without * were called inactive; u = inconclusive; x = not tested or not shown.

SMILES	Calb FLC	ATG4B inhibitor	SUMO Mot1 rescue	FAS TE block	NadD block	FAS-TE inh conf
COc1ccc(C(=O)Nc2cc([N+](=O)[O-])ccc2N2CCCC2)cc1	0.6	-2.2	-4.9	57.9*	-6.5	52.2*
COc1ccc(C(=O)COC(=O)c2cc(S(=O)(=O)N3CCCCC3)ccc2N2CCOCC2)c(OC)c1	-4.0	-7.5	3.6	73.1*	4.6	3.4
NC(=O)c1nn(CC(=O)Nc2cccc(S(=O)(=O)N3CCCC3)c2)c(=O)c2ccccc12	x	-3.6	-7.4	-0.5	11.6	x
COc1ccc(NC(=O)COC(=O)c2cc([N+](=O)[O-])ccc2N2CCOCC2)cc1	5.1	-3.3	-0.8	79.5*	-0.4	60.4*
O=[N+]([O-])c1ccc(Cl)c(S(=O)(=O)Nc2ccc(-c3ccc(N4CCCC4)nn3)cc2)c1	6.2	-1.5	0.3	66.7*	25.0	27.4*
CCc1nnc(NS(=O)(=O)c2ccc(NC(=O)c3ccccc3OC)cc2)s1	-2.4	1.9	-12.6	-1.1	-1.4	x
CCOC(=O)c1c(NC(=O)CSc2nnc(-c3ccccc3)n2CC)sc(C(C)=O)c1C	3.7	2.8	39.1	50.9*	-2.9	17.2
CN1c2ccccc2C(C)(C)C12CC(c1cccc(S(=O)(=O)N3CCCC3)c1)=NO2 (stereo not given)	u	-2.7	2.4	74.1*	-2.9	14.5
CCn1c(SCC(=O)Nc2oc(-c3ccccc3)c(-c3ccccc3)c2C#N)nnc1-c1cc(OC)cc(OC)c1	36.2	21.7	x	53.9*	51.4*	2.7
O=C(NCc1ccccc1)/C(=C\c1cccc([N+](=O)[O-])c1)NC(=O)c1ccco1	x	x	x	68.0*	6.3	76.2*
Cc1cc(-c2ccc(/C=N/n3cnnc3)o2)c(C)c([N+](=O)[O-])c1	38.1	-8.9	12.3	59.6*	1.4	39.3*
COc1ccc(F)cc1-c1cc(C(=O)NCc2ccc(C(F)(F)F)cc2)[nH]n1	x	x	x	53.0*	-3.4	13.2
CCCCC(CC)CO (stereo not given)	x	-29.9	x	-4.9	1.0	x
N/C(=N\OC(=O)CCC1CCCCC1)c1cccc([N+](=O)[O-])c1	-19.6	0.7	-10.2	66.9*	-5.8	66.4*
CCO[C@H]1OC(C(=O)NCc2ccccc2)=C[C@@H](C2CCCCC2)[C@@H]1CCCO	-4.8	-10.2	258.5	57.2*	1.7	63.3*
Cc1c(NS(=O)(=O)c2ccc(Br)cc2)c(=O)n(-c2ccccc2)n1C	-5.0	-5.0	2.9	-0.2	2.6	x
O=C1OC(c2ccccc2)(c2cc(Br)ccc2O)c2ccccc21 (stereo not given)	x	8.4	x	10.3	0.3	x
CC(=O)C(=Cc1ccccc1)c1ccccc1	x	x	x	5.7	0.5	x
Cc1cc(NC(=O)COc2ccccc2C(N)=O)no1	x	1.1	-2.6	-6.7	-3.1	x
FC(F)Oc1ccc(C2N=C(c3ccccc3)NO2)cc1 (stereo not given)	-5.7	4.5	-10.1	-3.3	-6.0	x
COc1ccc2cc3cc(C(=O)N4CCCCC4C)oc3nc2c1 (stereo not given)	0.7	8.4	-11.4	75.4*	-7.3	62.4*
O=C(CCc1ccccc1)NNC(=O)c1ccc(Cl)cc1	1.7	-2.1	-21.9	-3.1	-0.8	x
Nc1ccc(C(=O)OCC(=O)N2CCc3ccccc3C2)cc1[N+](=O)[O-]	-41.3	-1.0	-11.9	22.8	-2.1	x
O=[N+]([O-])c1ccc(S(=O)(=O)Nc2ccc(-c3ccccc3)cc2)cc1	x	x	x	70.2*	-7.1	70.2*
O=C(COC(=O)c1ccc(Cl)c([N+](=O)[O-])c1)NC1CCCC1	-2.2	-0.4	26.3	74.1*	-0.1	64.9*
SMILES	Calb FLC	ATG4B inhibitor	SUMO Mot1 rescue	FAS TE block	NadD block	FAS-TE inh conf
Cc1cccc(C)c1NC(=O)c1ccc2sc([C@@H]3O[C@H](CO)[C@H](O)[C@H](O)[C@H]3O)nc2c1	x	x	x	-9.8	4.4	x
O=C(Nc1ccc(N2CCCC2)c(Cl)c1)c1ccco1	-10.8	2.7	-2.4	-4.0	2.2	x
COc1ccc(C2=Cc3ccccc3C(CC(=O)C3CC3)N2c2ccc(C#CCCO)cc2)cc1 (stereo not given)	x	x	x	8.4	-6.0	x
COc1ccc(C2(CNC(=O)c3cccc([N+](=O)[O-])c3)CCCCC2)cc1OC	7.1	15.0	8.4	51.1*	-1.8	69.8*
CCCCn1c(N)c(N(CC(C)C)C(=O)c2cc(-c3ccc(OC)cc3)nc3ccccc23)c(=O)[nH]c1=O	x	-2.3	x	1.3	0.1	x
CCOC(=O)c1sc2ccccc2c1OC(=O)c1ccccc1	-5.4	11.4	-5.2	11.1	3.2	x
O=C(CCCOc1ccc(Br)cc1)Nc1ccc(S(=O)(=O)N2CCOCC2)cc1	1.7	-6.0	-2.7	21.0	-8.4	x
Cc1cc(Br)ccc1NC(=O)CN(C)C(=O)c1cc([N+](=O)[O-])ccc1N1CCOCC1	12.5	-8.6	-7.0	63.8*	3.5	77.0*
C=CCn1c(NS(=O)(=O)c2ccccc2)c(S(=O)(=O)c2ccc(C)cc2)c2nc3ccccc3nc21	10.9	6.9	-5.1	-2.6	-1.5	x
O=C(OCc1cccc(F)c1)c1ccc2c(=O)n3c(nc2c1)CCC3	7.3	4.6	7.2	17.8	-7.5	x
Cc1cc([N+](=O)[O-])ccc1NC(=O)CN1C2CCC1CC(NC(=O)NC13CC4CC(CC(C4)C1)C3)C2 (stereo not given)	4.0	-3.4	-2.4	50.8*	7.3	10.7
COc1ccc(CCNC(=O)c2cccc(S(=O)(=O)N3CCOCC3)c2)cc1OC	x	-0.7	2.1	-3.0	2.1	x
C#CCOCCOCCOCCNc1nc(N2CCN(C(=O)CCCCCCCCCCNC(=O)[C@H](CCCCN)n3cc(CCO)nn3)CC2)nc(N2CCN(C(=O)CCCCCCCCCCNC(=O)[C@@H]([C@H](C)O)n3cc(C)nn3)CC2)n1	x	-9.5	-0.5	-20.9	15.9	x
COc1ccc(N/C=C2\CCOC2=O)cc1	-30.6	3.8	166.7	-8.0	2.8	x
S=C(Nc1ccccc1)N1CCC(Cc2ccccc2)CC1	1.9	-3.1	-10.2	9.8	5.8	x
O=C(NCCN1C(=O)S/C(=C\c2ccccc2)C1=O)C1CCN(S(=O)(=O)c2cccs2)CC1	-4.1	-4.6	359.7	52.7*	-0.4	58.0*
COc1ccc2nc(N3C(=O)CNC3=S)sc2c1	8.7	-2.5	-5.0	-7.1	-1.3	x
Cc1ccc(CN2CC(C(=O)Nc3cc(C)ccn3)CC2=O)cc1 (stereo not given)	5.2	-3.4	-7.0	-3.1	-1.9	x

Bioassay records (PubChem)
